Source: PubChem BioAssay AID652016 (National Center for Advancing Translational Sciences (NCATS), 2013)
Results filed as inconclusive are left out. Entries that show only a call come without a potency. The source made the active and inactive calls. Calls come from the whole dose curve; as a rule, active = well fitted inhibition curve with a large enough effect; inconclusive = small, poorly fitted or top-dose-only effect; inactive = flat fitted curve, though single readings scatter.

target: Luciferin 4-monooxygenase (Photinus pyralis) (UniProt P08659); assay: qHTS Assay for Inhibitors of Firefly Luciferase from the GSK Published Protein Kinase Inhibitor Set; settings: purified firefly luciferase, luminescence inhibition; series mostly up to 57.5 µM
Procedure, shortened: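 Purified P. pyralis luciferase, 10nM, with 10uM D-luciferin and 10uM ATP in 50mM Tris acetate pH 7.5, 10mM Mg acetate, 0.01% Tween-20, 0.05% BSA. Titration ~60uM to 300pM; luminescence read after about 5 min.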
Potency is the fitted concentration of half-maximal effect.

Luciferin 4-monooxygenase (Photinus pyralis), sequence (P08659 whole entry, looked up): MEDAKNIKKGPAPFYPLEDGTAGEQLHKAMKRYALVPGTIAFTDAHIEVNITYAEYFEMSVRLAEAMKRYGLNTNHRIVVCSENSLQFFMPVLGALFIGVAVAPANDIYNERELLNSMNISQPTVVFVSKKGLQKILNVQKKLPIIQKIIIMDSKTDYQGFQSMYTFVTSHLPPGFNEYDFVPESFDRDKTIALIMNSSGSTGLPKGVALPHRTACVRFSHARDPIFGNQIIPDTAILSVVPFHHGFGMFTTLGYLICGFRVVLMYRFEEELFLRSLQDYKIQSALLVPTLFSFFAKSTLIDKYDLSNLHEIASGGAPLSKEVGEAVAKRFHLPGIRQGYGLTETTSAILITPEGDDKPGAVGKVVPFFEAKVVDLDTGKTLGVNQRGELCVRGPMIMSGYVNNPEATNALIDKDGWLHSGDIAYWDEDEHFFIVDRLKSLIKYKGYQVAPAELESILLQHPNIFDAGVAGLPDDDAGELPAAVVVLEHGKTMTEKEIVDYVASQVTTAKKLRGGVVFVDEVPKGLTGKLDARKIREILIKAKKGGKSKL

| SMILES | Potency |
| --- | --- |
| Cc1nn(C)c2cc(N(C)c3ccnc(Nc4cccc(S(N)(=O)=O)c4)n3)ccc12 | inactive |
| NS(=O)(=O)c1ccc(N=Nc2c(O)[nH]c3ccc(C(=O)NCCc4cnc[nH]4)cc23)cc1 | inactive |
| c1ccc(-c2nc3n(c2-c2ccc4c(c2)OCO4)CCC3)nc1 | inactive |
| CN1CCN(CCCNc2nc3ccc(Oc4ccc(NC(=O)Nc5cc(C(F)(F)F)ccc5F)cc4)cc3[nH]2)CC1 | inactive |
| CCOc1nccc2c1nc(-c1nonc1N)n2CC | inactive |
| NS(=O)(=O)c1cccc(Nc2cc(-c3ccc(F)cc3)[nH]n2)c1 | 11.6 µM (active) |
| O=C(Nc1n[nH]c2cc(-c3ccccc3)ccc12)C1CC1 | 18.3 µM (active) |
| CN1CCC(C(=O)Nc2n[nH]c3nnc(-c4ccccc4)cc23)CC1 | inactive |
| COc1cc(Nc2nccc(-c3cnn4ncccc34)n2)cc(OC)c1 | inactive |
| NS(=O)(=O)c1cccc(-c2cc3ccncc3cc2OCc2ccccc2)c1 | inactive |
| Nc1nonc1-c1nc2cnccc2n1C1CC1 | inactive |
| CS(=O)(=O)c1ccc(Oc2nccc(-c3c(-c4ccc(F)cc4)ncn3C3CCNCC3)n2)cc1 | inactive |
| NC(=O)c1cccc(Nc2nccc(Nc3cccc(F)c3)n2)c1 | 0.73 µM (active) |
| Fc1ccc(-c2ncn(C3CCNCC3)c2-c2ccnc(Oc3ccc(F)c(F)c3)n2)cc1 | inactive |
| Nc1nccc(-c2c(-c3ccc(F)cc3)ncn2CCCN2CCOCC2)n1 | inactive |
| NC(=O)Cc1ccccc1Oc1nccc(-c2c(-c3ccc(F)cc3)ncn2C2CCNCC2)n1 | inactive |
| NCc1ccc(-n2c(-c3nonc3N)nc3cnccc32)cc1 | inactive |

| SMILES | Potency |
| --- | --- |
| COc1ccc2c(-c3ccnc(Nc4cccc(OC(F)(F)F)c4)n3)cnn2n1 | inactive |
| NS(=O)(=O)c1ccc(Nc2ncc(-c3ccccc3)o2)cc1 | inactive |
| CC(=O)Nc1cccc(C#Cc2cncnc2Nc2ccc(OCc3cccc(F)c3)c(Cl)c2)n1 | inactive |
| COc1cc2ncn(-c3cc(OCc4cccs4)c(C(N)=O)s3)c2cc1OC | inactive |
| Cc1ccc2c(-c3ccnc(Nc4ccc5c(c4)OCCO5)n3)c(-c3ccc(C(F)(F)F)cc3)nn2n1 | inactive |
| COc1cc2ncn(-c3cc(OCc4ccccc4C(F)(F)F)c(C(C)=O)s3)c2cc1OC | inactive |
| COc1cc2c(cc1Nc1nc(Nc3ccsc3C(N)=O)c3cc[nH]c3n1)N(C(=O)CN(C)C)CCC2 | inactive |
| CCS(=O)(=O)c1ccc(OC)c(Nc2ncc(-c3cccc(-c4ccccc4F)c3)o2)c1 | inactive |
| Oc1[nH]c2ccccc2c1C=Nc1ccc(-n2cncn2)cc1 | 18.3 µM (active) |
| N#Cc1cccc(Nc2nccc(-c3cnn4ncccc34)n2)c1 | inactive |
| COc1ccc(-c2nn3ncccc3c2-c2ccnc(Nc3ccc4c(c3)OCCO4)n2)cc1 | inactive |
| CC(Oc1cc(-n2cnc3ccc(OCC(O)CO)cc32)sc1C(N)=O)c1ccccc1Cl (stereo not drawn) | inactive |
| COc1cc2ncn(-c3cc(OCc4ccccc4C(F)(F)F)c(C(=O)N(C)C)s3)c2cc1OC | inactive |
| CCn1c(-c2nonc2N)nc2ccncc21 | inactive |
| Cc1ccc(C(=O)NC2CCCCC2)cc1-c1ccc(C(=O)NCC2CC2)cc1 | inactive |
| O=C1NC(=O)C(c2cccc(Cl)c2)=C1Nc1ccc(Cl)c(C(=O)O)c1 | inactive |
